“And” between values parts separate entries of the source, which are not always exact repeats. Identical values can stand only once. Records with an inconclusive call do not appear. A structure can be active in one record and inactive in another. The source made the active and inactive calls. Unless noted, the call rests on the fitted dose curve; in most records, active means well fitted curve in the direction sought with a large enough effect in the repeat runs; inconclusive means weak or mixed curves; inactive means no such curve, though single readings can be large; an effect the other way counts as inactive or inconclusive.

For experiment [1], the target named is Acetylcholinesterase (Homo sapiens) (UniProt P22303). Nature of the experiment: Acetylcholinesterase (AChE) small molecule antagonists: colormetric cell-based qHTS assay (AID 1347395; calls by dose curve; further: nearly all actives have a fitted effect of over 30% in size). The essentials:
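After overnight attachment at 37 C, SH-SY5Y cells get 30 min compound exposure; detection cocktail (acetylthiocholine, DTNB) then incubates 90 min at 37 C, and absorbance reflects AChE-generated thiocholine.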

Experiment [2] shares this target. Briefly: Acetylcholinesterase (AChE) small molecule antagonists: enzyme-based qHTS assay (AID 1347397; calls by dose curve; further: nearly all actives have a fitted effect of over 55% in size). To be noted: Potency: AChE enzyme activity inhibition. The essentials:
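Recombinant human AChE, dispensed at 50 mU/mL, was preincubated with Tox21 10K compounds or DMSO vehicle for 30 min at room temperature. DTNB plus acetylthiocholine was then added, and thiocholine was measured colorimetrically after a further 10 min.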

Experiment [3] shares this target. Briefly: Acetylcholinesterase (AChE) small molecule antagonists: fluorescence cell-based qHTS assay (AID 1347398; calls by dose curve; further: nearly all actives have a fitted effect of over 50% in size). The conditions noted are these: Potency: AChE activity. The essentials: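 Human SH-SY5Y cells were plated overnight at 37 C, exposed to compound for 30 min at 37 C, 5% CO2, then given acetylthiocholine plus Thiolite Green for 40 min at room temperature; thiocholine fluorescence (Ex/Em 490/520 nm) reports endogenous AChE activity.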

Experiment [4] has the same target. Briefly: Acetylcholinesterase (AChE) small molecule antagonists: enzyme-based qHTS assay with human liver microsomes (AID 1347399; calls by dose curve; further: nearly all actives have a fitted effect of over 60% in size). The conditions noted are these: Potency: qHTS inhibition. In a few lines: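 Recombinant human AChE (50 mU/mL in the enzyme mix) and human liver microsomes (0.25 mg/mL final) were preincubated with compound and NADPH (0.25 mg/mL final) for 30 min at 37 C. Acetylthiocholine/DTNB was then added; thiocholine was read colorimetrically after 10 min at room temperature.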

The target of experiment [5] is Cytochrome P450 2D6 (Homo sapiens) (UniProt P10635). Nature of the experiment: Cytochrome P450 Family 2 Subfamily D Member 6 (CYP2D6) small molecule antagonists: luciferase reporter qHTS assay (AID 1671196). Further: nearly all actives have a fitted effect of over 50% in size. Further: potency means the concentration at half of the fitted maximal effect. The essentials: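 P450-Glo format: CYP2D6 converts a proluciferin substrate to luciferin in an NADPH-driven reaction lasting 1 h at room temperature. Light output, proportional to CYP2D6 activity, reflects interference by test chemicals.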

For experiment [6], the target named is Cytochrome P450 2C19 (Homo sapiens) (UniProt P33261). Briefly: Cytochrome P450 Family 2 Subfamily C Member 19 (CYP2C19) small molecule antagonists: luciferase reporter qHTS assay (AID 1671197). Further: nearly all actives have a fitted effect of over 65% in size. Further: potency means the concentration at half of the fitted maximal effect. The essentials:
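P450-Glo CYP2C19 system: enzyme-substrate mix with compound 10 min at room temperature, then NADPH regeneration solution, 1 h at 37C. Proluciferin-to-luciferin conversion detected by luminescence after 20 min with detection reagent; ketoconazole as positive control.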

In experiment [7] the target is Cytochrome P450 2C9 (Homo sapiens) (UniProt P11712). Briefly: Cytochrome P450 Family 2 Subfamily C Member 9 (CYP2C9) small molecule antagonists: luciferase reporter qHTS assay (AID 1671198). Further: nearly all actives have a fitted effect of over 50% in size. Further: potency means the concentration at half of the fitted maximal effect. The essentials: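 CYP2C9 activity was measured with a P450-Glo proluciferin substrate. Enzyme–substrate mix was held with compound for 10 min at room temperature, then NADPH regeneration solution was added for 1 h at 37C. Luciferin product was read as luminescence.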

Experiment [8] has as its target Cytochrome P450 1A2 (Homo sapiens) (UniProt P05177). Nature of the experiment: Cytochrome P450 Family 1 Subfamily A Member 2 (CYP1A2) small molecule antagonists: luciferase reporter qHTS assay (AID 1671199). Further: nearly all actives have a fitted effect of over 50% in size. Further: potency means the concentration at half of the fitted maximal effect. In a few lines:
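Inhibition of CYP1A2 conversion of proluciferin to luciferin, detected by luminescence. Reaction run 1 h at room temperature with NADPH regeneration after brief compound preincubation.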

Experiment [9] deals with Voltage-gated inwardly rectifying potassium channel KCNH2 (Homo sapiens) (UniProt Q12809). Nature of the experiment: Human Ether-a-go-go-Related Gene (hERG) channel small molecule antagonists: fluorescence cell-based qHTS assay (AID 1671200). Further: nearly all actives have a fitted effect of over 50% in size. Further: potency means the concentration at half of the fitted maximal effect. In a few lines:
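In this thallium-flux screen, overnight-cultured U2OS cells bearing the channel are dye-loaded in darkness for an hour, rested 10 min at room temperature, and then monitored kinetically at 480/540 nm for two minutes post-stimulus.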

For experiment [10], the target named is Cytochrome P450 3A4 (Homo sapiens) (UniProt P08684). Nature of the experiment: Cytochrome P450 Family 3 Subfamily A Member 4 (CYP3A4) small molecule antagonists: luciferase reporter qHTS assay (AID 1671201). Further: nearly all actives have a fitted effect of over 50% in size. Further: potency means the concentration at half of the fitted maximal effect. The essentials: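 CYP3A4 activity was followed with a P450-Glo proluciferin substrate. Test compounds in DMSO were preincubated 10 min; NADPH regeneration then ran 1 h, and light output was read 20 min after detection reagent.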
Chain of Cytochrome P450 3A4 (Homo sapiens) (P08684 whole entry, looked up): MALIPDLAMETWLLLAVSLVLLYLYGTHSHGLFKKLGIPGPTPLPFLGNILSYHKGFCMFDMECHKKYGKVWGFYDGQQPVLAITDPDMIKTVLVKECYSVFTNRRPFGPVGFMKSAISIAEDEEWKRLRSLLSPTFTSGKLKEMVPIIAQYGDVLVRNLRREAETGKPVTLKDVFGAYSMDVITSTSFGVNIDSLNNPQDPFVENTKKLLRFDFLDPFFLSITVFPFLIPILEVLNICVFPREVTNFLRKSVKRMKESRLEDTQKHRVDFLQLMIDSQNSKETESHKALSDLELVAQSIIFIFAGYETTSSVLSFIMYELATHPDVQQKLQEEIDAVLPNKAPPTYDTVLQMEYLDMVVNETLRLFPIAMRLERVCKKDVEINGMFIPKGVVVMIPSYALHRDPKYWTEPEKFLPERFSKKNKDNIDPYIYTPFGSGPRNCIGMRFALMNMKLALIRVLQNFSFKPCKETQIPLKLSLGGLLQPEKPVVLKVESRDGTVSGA

Chain of Cytochrome P450 2D6 (Homo sapiens) (P10635 whole entry, looked up): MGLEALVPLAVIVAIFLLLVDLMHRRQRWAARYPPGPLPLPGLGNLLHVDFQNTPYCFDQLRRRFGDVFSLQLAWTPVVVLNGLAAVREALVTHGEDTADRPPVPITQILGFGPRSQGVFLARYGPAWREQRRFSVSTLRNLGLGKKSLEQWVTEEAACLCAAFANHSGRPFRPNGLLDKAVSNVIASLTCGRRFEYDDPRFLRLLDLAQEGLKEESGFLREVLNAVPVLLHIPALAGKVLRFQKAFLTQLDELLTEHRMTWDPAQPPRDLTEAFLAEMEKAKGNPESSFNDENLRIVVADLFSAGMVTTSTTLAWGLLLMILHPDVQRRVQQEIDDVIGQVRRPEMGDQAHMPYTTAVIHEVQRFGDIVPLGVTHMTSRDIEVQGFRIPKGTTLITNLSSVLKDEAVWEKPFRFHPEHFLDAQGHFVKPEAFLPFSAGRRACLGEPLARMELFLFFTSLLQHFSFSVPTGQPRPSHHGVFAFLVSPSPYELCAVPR
Chain of Cytochrome P450 2C9 (Homo sapiens) (P11712 whole entry, looked up): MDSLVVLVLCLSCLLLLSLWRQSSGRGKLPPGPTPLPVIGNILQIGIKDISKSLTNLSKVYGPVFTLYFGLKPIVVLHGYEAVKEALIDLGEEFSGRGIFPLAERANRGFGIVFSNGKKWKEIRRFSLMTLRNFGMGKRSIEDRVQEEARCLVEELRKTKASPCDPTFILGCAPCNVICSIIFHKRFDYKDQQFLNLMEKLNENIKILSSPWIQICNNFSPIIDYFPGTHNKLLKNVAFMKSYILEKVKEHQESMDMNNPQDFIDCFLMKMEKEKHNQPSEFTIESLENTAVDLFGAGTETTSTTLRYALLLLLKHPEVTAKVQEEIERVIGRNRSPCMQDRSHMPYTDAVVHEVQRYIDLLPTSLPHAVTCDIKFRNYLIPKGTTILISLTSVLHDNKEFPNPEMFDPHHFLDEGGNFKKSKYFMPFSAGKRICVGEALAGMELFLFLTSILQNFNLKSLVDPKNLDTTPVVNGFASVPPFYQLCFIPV
Chain of Cytochrome P450 2C19 (Homo sapiens) (P33261 whole entry, looked up): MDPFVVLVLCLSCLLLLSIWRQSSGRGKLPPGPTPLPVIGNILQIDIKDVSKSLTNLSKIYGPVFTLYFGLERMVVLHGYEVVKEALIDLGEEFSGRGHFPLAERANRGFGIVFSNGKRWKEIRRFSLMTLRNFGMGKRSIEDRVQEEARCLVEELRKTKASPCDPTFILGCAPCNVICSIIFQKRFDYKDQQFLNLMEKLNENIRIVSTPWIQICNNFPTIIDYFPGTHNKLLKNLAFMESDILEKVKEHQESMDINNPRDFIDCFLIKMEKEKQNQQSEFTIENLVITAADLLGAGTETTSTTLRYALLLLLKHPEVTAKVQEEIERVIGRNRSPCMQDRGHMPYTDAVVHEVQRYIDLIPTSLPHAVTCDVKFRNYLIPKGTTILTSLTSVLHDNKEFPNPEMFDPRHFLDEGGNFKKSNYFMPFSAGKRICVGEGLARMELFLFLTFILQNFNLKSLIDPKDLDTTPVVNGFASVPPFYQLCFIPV
Chain of Cytochrome P450 1A2 (Homo sapiens) (P05177 whole entry, looked up): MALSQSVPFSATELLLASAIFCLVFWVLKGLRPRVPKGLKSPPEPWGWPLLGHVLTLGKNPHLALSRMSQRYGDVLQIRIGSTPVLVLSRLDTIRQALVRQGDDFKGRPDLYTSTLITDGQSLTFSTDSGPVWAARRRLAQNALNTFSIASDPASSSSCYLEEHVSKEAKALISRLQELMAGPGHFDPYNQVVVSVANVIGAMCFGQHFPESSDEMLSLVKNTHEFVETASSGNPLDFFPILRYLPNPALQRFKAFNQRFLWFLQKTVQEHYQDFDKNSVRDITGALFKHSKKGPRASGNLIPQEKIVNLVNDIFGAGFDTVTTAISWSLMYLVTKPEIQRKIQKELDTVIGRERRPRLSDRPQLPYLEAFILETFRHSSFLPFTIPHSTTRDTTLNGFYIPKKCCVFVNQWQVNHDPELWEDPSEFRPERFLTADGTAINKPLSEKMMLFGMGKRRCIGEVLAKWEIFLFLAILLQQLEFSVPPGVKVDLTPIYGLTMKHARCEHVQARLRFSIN
Chain of Voltage-gated inwardly rectifying potassium channel KCNH2 (Homo sapiens) (Q12809 whole entry, looked up): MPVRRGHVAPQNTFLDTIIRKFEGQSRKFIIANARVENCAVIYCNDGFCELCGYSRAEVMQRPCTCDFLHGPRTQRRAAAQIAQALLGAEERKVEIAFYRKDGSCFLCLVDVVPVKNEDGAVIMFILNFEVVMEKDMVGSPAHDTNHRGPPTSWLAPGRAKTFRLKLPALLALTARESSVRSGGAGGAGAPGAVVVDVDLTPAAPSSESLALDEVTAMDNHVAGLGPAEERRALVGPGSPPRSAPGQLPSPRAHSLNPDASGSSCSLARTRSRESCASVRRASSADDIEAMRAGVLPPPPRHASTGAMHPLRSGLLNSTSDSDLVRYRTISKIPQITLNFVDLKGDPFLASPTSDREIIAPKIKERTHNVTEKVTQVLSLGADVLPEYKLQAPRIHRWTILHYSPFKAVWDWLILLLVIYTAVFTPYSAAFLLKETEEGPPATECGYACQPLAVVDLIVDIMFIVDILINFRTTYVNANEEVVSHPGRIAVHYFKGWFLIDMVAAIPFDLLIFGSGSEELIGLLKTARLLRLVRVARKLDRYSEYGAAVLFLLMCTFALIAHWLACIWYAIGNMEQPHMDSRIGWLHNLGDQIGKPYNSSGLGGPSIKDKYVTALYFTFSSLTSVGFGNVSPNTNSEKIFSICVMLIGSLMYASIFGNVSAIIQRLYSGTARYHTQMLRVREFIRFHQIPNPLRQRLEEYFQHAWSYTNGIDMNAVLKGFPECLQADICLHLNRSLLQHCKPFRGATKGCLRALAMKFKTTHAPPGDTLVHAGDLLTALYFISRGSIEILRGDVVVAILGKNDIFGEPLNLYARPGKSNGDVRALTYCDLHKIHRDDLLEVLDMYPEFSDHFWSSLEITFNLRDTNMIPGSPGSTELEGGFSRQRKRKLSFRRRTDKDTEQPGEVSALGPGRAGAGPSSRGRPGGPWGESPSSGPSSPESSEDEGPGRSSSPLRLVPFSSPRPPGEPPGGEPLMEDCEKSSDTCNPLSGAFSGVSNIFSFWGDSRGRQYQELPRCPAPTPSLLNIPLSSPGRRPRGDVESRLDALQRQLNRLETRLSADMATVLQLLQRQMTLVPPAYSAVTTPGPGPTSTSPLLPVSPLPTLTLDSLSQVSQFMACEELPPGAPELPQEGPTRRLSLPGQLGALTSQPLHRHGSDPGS
Chain of Acetylcholinesterase (Homo sapiens) (P22303 whole entry, looked up): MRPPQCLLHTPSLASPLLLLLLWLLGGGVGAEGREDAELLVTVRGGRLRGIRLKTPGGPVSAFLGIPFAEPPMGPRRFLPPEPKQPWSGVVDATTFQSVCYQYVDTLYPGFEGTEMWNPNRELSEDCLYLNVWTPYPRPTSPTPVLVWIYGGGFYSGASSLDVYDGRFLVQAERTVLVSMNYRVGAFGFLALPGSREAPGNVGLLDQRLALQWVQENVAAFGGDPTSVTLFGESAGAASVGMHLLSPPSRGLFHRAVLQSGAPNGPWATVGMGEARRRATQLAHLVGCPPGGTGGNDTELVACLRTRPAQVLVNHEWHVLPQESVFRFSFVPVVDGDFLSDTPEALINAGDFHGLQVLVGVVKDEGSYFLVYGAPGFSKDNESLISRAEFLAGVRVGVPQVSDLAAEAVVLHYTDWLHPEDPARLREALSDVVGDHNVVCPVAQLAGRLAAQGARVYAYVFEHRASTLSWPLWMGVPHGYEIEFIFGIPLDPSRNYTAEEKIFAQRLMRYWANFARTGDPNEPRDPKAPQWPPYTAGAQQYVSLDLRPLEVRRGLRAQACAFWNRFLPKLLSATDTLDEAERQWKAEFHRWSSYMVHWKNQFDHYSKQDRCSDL

For the compound `O=C(O)C(F)(F)C(F)(F)C(F)(F)C(F)(F)C(F)(F)C(F)(F)C(F)(F)C(F)(F)C(F)(F)C(F)(F)F`, the Potency entry in experiment [1], in [2], in experiment [3], in experiment [4], in experiment [5] and in [6] was “inactive” throughout. Further, the Potency result in experiment [8], in experiment [9] and in experiment [10] was “inactive” throughout. In experiment [7], the Potency is 5.34 µM (active).
For `Oc1ccc(Cl)c(Cl)c1Cl`, the Potency entry in experiment [1], in experiment [2], in experiment [3], in experiment [4], in [5] and in experiment [9] was “inactive” throughout. Moreover, the Potency in experiment [6] and in experiment [8] was 26.1 µM (active) each time.
In the case of `CC(Cl)Cl`, the Potency result in experiment [1], in [2], in experiment [3], in experiment [4], in experiment [5] and in experiment [6] was “inactive” in each case. The Potency entry in experiment [7], in experiment [9] and in [10] was “inactive” in each case.
`CC(O)(CS(=O)(=O)c1ccc(F)cc1)C(=O)Nc1ccc(C#N)c(C(F)(F)F)c1` (stereo not given): the Potency entry in experiment [1], in experiment [2], in experiment [3], in [4], in experiment [5] and in [8] was “inactive” each time. Also, the Potency result in [9] was “inactive”. Besides, the values for the Potency in experiment [6], in experiment [7] and in experiment [10] were 3.69 µM (active), 13.1 µM (active) and 2.33 µM (active), respectively.
Take `S=C=NCc1ccccc1`: the Potency entry in experiment [1], in [2], in experiment [3], in experiment [4] and in experiment [9] was “inactive” throughout. The Potency was 28.6 µM (active) in [5]; 5.08 µM (active) in [6]; 36 µM (active) in experiment [7]; 28.6 µM (active) in experiment [8]; 20.2 µM (active) in [10].
`CCCCC(O)(Cn1cncn1)c1ccc(Cl)cc1Cl` (stereo not given): the Potency result in [1], in experiment [2], in [3], in [4] and in experiment [9] was “inactive” throughout. Moreover, the Potency was 31.7 µM (active) in experiment [5]; 0.252 µM (active) in experiment [6]; 0.71 µM (active) in experiment [7]; 35.6 µM (active) in experiment [8]; 0.126 µM (active) in [10].
In the case of `Clc1ccc(C(OCCN2CCCCC2)c2ccccc2)cc1` (stereo not given), the Potency entry in experiment [1], in experiment [2], in [3], in [4] and in [7] was “inactive” in each case. In addition, the results for the Potency in experiment [5], in experiment [6] and in experiment [9] were 0.174 µM (active), 24.5 µM (active) and 0.601 µM (active), respectively.
In the case of `Cn1sc(Cl)cc1=O`, the Potency entry in [1], in experiment [2], in experiment [3], in experiment [4], in [5] and in experiment [6] was “inactive” in each case. Besides, the Potency result in experiment [9] and in [10] was “inactive” in each case. Besides, in experiment [7], the Potency is 71 µM (active).
Consider `Clc1cccc2ccccc12`, for which the Potency result in experiment [1], in experiment [2], in [3], in experiment [4], in experiment [5] and in experiment [6] was “inactive” in each case. Besides, the Potency entry in [7], in experiment [9] and in [10] was “inactive” each time.
Take `CCCCCCCCOC(=O)c1ccc(C(=O)OCCCCCCCC)c(C(=O)OCCCCCCCC)c1`: the Potency entry in experiment [1], in [2], in experiment [3], in experiment [4], in experiment [5] and in experiment [8] was “inactive” each time. Further, the Potency entry in [9] and in [10] was “inactive” each time. Besides, the Potency in experiment [6] was 80.6 µM (active).
As to `CCCCOC(=O)c1ccccc1C(=O)OCc1ccccc1`, the Potency result in [1], in [2], in experiment [3], in [4] and in experiment [10] was “inactive” each time. Besides, the Potency result was “inactive and 71 µM (active)” in experiment [5]; 1.78 µM (active) and 1.12 µM (active) in experiment [6]; 8.92 µM (active) and 10 µM (active) in experiment [7]; 15.9 µM (active) and 12.7 µM (active) in experiment [8].
Regarding `CCOC(=O)CBr`, the Potency entry in [1], in [2], in experiment [3], in experiment [4], in experiment [9] and in experiment [10] was “inactive” in each case. The Potency in experiment [5] is 40.1 µM (active); in [6], 40.1 µM (active); in [8], 63.6 µM (active).

The values above are taken from PubChem BioAssay (Tox21).
